From ChEMBL document CHEMBL3433997, “St. Jude Leishmania screening dataset” (2016)

How the values were obtained:
Assay type in all cases: functional
[1] = target: Solute carrier family 2, facilitated glucose transporter member 1 (Homo sapiens) (UniProt P11166); experiment: ST_JUDE_LEISH: Cytotoxicity at 2uM final concentration against transgenic Leishmania Mexicana promastigotes LmGLUT1 that are glucose transport deficient and complemented with the human glucose transporter GLUT1. Activity is measured by DNA content using SYBR green in vitro
Chain of Solute carrier family 2, facilitated glucose transporter member 1 (Homo sapiens) (P11166 whole entry): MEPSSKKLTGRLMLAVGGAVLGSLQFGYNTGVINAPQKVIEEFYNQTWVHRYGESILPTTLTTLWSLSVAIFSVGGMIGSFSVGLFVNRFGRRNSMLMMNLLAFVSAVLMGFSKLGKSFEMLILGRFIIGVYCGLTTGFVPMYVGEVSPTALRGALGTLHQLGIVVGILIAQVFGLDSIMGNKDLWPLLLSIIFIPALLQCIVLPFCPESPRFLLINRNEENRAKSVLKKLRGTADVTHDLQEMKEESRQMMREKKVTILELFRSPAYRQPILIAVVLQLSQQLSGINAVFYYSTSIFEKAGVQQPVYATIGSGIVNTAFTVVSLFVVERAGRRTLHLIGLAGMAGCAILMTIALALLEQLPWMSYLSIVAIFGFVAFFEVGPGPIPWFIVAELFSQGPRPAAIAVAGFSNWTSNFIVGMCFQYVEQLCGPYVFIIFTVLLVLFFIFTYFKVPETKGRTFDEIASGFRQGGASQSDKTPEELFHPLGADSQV

[2] = target: Hexose transporter 1 (Plasmodium falciparum) (UniProt O97467); experiment: ST_JUDE_LEISH: Cytotoxicity at 2uM final concentration against transgenic Leishmania Mexicana promastigotes LmPfHT that are glucose transport deficient and complemented with the Plasmodium falciparum hexose transporter. Activity is measured by DNA content using SYBR green in vitro
[3] = target: Glucose transporter (Leishmania mexicana) (UniProt O61059); experiment: ST_JUDE_LEISH: Cytotoxicity at 2uM final concentration against transgenic Leishmania Mexicana promastigotes LmGT2 that are glucose transport deficient and complemented with the L. Mexicana glucose transporter 2. Activity is measured by DNA content using SYBR green in vitro

SMILES | inhibition [1] [%] | inhibition [2] [%] | inhibition [3] [%]
Cc1ccnc(NC(c2cccc(OCc3ccccc3)c2)c2ccc3cccnc3c2O)c1 (stereo not drawn) | 0.07 | 1.21 | -1.47
COc1cccc2cc(C(=O)N[C@@H](CC(C)C)C(=O)N[C@H](C=NN3CCOC3=O)Cc3ccccc3)oc12 | -0.71 | 0.23 | -0.91
OC(CNCc1ccccc1OCc1ccccc1)c1cccc(I)c1 (stereo not drawn) | 3.99 | 5.42 | 0.61
Cc1cc(C2CCN(CCCCNC(=O)c3ccc(-c4ccc(C#N)cc4)cc3)CC2)c(C)cc1OCCO | 10 | 12.3 | 9.78
COc1ccc2nccc([C@@H](O)CN3CCC(NCc4ccc5c(c4)nnn5C(C)C)CC3)c2c1 | 18.3 | 20.9 | 5
Cc1cccc2nc(-c3ccc(-c4ccc(NC(=O)NCc5cccc(F)c5)cc4)s3)[nH]c12 | 7.99 | 9.74 | 5.43
O=C(/C=C/c1ccc(C(F)(F)F)cc1)NCCCCCN1CCC(c2c[nH]c3ccccc23)CC1 | -1.24 | -1.37 | 0
O=C(NCc1cccc(C(F)(F)F)c1)C(c1cc2ccccc2o1)N1CCN(C(c2ccccc2)c2ccccc2)CC1 (stereo not drawn) | 1.37 | 2.33 | 0.71
CC(C)NC(=O)c1cccc(-c2ccc(OCCN3CCCC3c3cc4ccccc4[nH]3)cc2)c1 (stereo not drawn) | 1.77 | 3.47 | -1.97
ON=C(c1nc2ccccc2[nH]1)c1nc2ccccc2[nH]1 | -0.84 | -0.51 | 0.76
O=C(Nc1cc(C(F)(F)F)cc(C(F)(F)F)c1)c1cc(C(F)(F)F)cc(C(F)(F)F)c1 | 0.3 | -0.43 | 1.06
CC(C)Cn1cc(C2CCN(CCN3CCC(CNC(=O)c4ccc(NC(=O)c5ccc(Cl)cc5)cc4)CC3)CC2)c2ccccc21 | 7.85 | 7.36 | 4.99
CCC(C)(C)c1ccc(OCC(O)CN2CCCCC2)c(C(C)(C)CC)c1 (stereo not drawn) | 14.6 | 15.2 | 13.2
O=S1(=O)NC2(CCN(CCc3ccc(Cl)cc3)CC2)Nc2cc(F)cc(F)c21 | 7.66 | 8.79 | 7.55
Cc1cc(OCC(=O)Nc2ccc(-c3nc4ccccc4[nH]3)cc2)cc(C)c1Cl | 0.45 | 2 | -0.9
COc1ccc2nccc(N3CCCN(CCNS(=O)(=O)c4ccc5c(c4)NC(=O)CS5)CC3)c2n1 | 0.19 | 1 | -0.73

SMILES | inhibition [1] [%] | inhibition [2] [%] | inhibition [3] [%]
CCOC(=O)c1nc(-c2ccccc2)[nH]c1-n1nc(C)cc1C | 1.44 | 0.92 | 0.66
O=C(Nc1cc(F)cc(F)c1)N1CCOC(CCN2CCC(c3ccccc3)CC2)(c2ccc(Cl)c(Cl)c2)C1 (stereo not drawn) | 4.27 | 2.5 | 2.87
COc1ccc(-c2ccc(NC(=O)c3ccc(C#N)cc3)cc2)cc1CN1CCC(O)CC1 | -0.1 | -0.59 | -0.53
O=C(/C=C/c1ccc(Cl)cc1)NCCCCCN1CCC(C(=O)Nc2ccc(Cl)cc2)CC1 | -0.92 | 0.51 | 2.24
Cc1ccc(O)cc1Nc1ccnc2cc(-c3cccc(CNCCS(C)(=O)=O)c3)ccc12 | 1.09 | 0.12 | -3.77
CC(c1cccc(Nc2nccc(-c3c(-c4cccc(NC(=O)c5c(F)cccc5F)c4)nn4ccccc34)n2)c1)S(C)(=O)=O (stereo not drawn) | 3.25 | 2.14 | -0.68
Cc1cc(N[C@@H](Cc2ccccc2)C(=O)NCCc2ccccc2)nc(NCCc2ccccc2)n1 | 4.48 | 3.79 | 4.38
Nc1c(Cl)cc(C(O)CNCCCCCCCCCc2ccccn2)cc1Cl (stereo not drawn) | 0.94 | -0.21 | 0.6
CCNC(=O)c1cc(S(=O)(=O)N2CCN(c3ccccn3)CC2)cs1 | 0.14 | -0.21 | 2.62
COc1ccccc1Oc1c(N(C)S(=O)(=O)c2ccc(C(C)C)cc2)nc(C(F)(F)F)nc1N(C)S(=O)(=O)c1ccc(C(C)C)cc1 | 0.63 | 1.97 | 1
O=C(/C=C/c1ccc(Cl)c(Cl)c1)NCCCCCN1CCC(NC(=O)Nc2ccc(Cl)c(C(F)(F)F)c2)CC1 | 1.18 | 0.31 | 1.66
O=C(Nc1ccc(-c2nc3ccccc3[nH]2)cc1)c1cnc(Cl)c(Cl)c1 | 0.44 | -0.34 | 2.62
O=C(NCCc1ccccc1)N(Cc1cccc(-c2ccc(CNC3CCCC3)cc2)c1)C1CCN(Cc2ccccc2)CC1 | 13.9 | 13.2 | 11.2
CCOC(=O)c1cc(C(=O)OC)c2ccccn12 | 2.17 | 0.87 | 1.34
O=C(Nc1nc2cc(S(=O)(=O)NCCc3ccc(F)cc3)ccc2n1CCCn1ccnc1)c1ccc(Cl)cc1 | 1.74 | 2.83 | 1.86
